A short description of test [1]: small molecules captured by biotinylated probe aFSTL3 – biochemical, small-molecule microarray, fluorescence 635/667, stem cell growth factor project, primary screen (AID 1064).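 Further: measures binding of the biotinylated anti-FSTL3 antibody to printed compounds.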 Particulars: higher = more signal.
Test [2] in a line: binders from COS7 lysate, DM2A8 probe, primary screen, torsin A project, cell lysate, small-molecule microarray, fluorescence 635/667 (AID 1065). Particulars: higher = more signal, COS7 lysate expressing mutant human TOR1A.
A short description of test [3]: small molecules captured by biotinylated probe aFGF2 – biochemical, small-molecule microarray, fluorescence 635/667, stem cell growth factor project, primary screen (AID 1067).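 Further: measures binding of biotinylated aFGF2 protein to printed compounds on slides; z-score merges feature fluorescence and signal-to-noise across triplicate slides.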 Conditions: higher = more signal.
Test [4] in a line: small molecules captured by biotinylated probe aFGF10 – biochemical, small-molecule microarray, fluorescence 635/667, stem cell growth factor project, primary screen (AID 1071).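 Further: score merges 667 nm spot intensity and signal to noise from triplicate slides.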 Conditions: higher = more signal.
In test [5] the target is Neurogenic locus notch homolog protein 2 (Homo sapiens) (UniProt Q04721). As to the kind of experiment: small molecules binding Notch2 protein – biochemical, small-molecule microarray, 635 nm fluorescence, stem cell growth factors, primary screen (AID 1073). Conditions: higher = more signal.
The target of test [6] is Pro-neuregulin-1, membrane-bound isoform (Homo sapiens) (UniProt Q02297). As to the kind of experiment: small molecules binding neuregulin-1 protein – biochemical, small-molecule microarray, fluorescence 635/667, psychiatric disease protein project, primary screen (AID 1075).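 Further: score combines 667 nm spot fluorescence with signal to noise.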 Particulars: NRG1 binding, 635 nm fluorescence, higher = more signal.
Pro-neuregulin-1, membrane-bound isoform (Homo sapiens), sequence (Q02297 whole entry, looked up, the tested form may be a part, canonical isoform): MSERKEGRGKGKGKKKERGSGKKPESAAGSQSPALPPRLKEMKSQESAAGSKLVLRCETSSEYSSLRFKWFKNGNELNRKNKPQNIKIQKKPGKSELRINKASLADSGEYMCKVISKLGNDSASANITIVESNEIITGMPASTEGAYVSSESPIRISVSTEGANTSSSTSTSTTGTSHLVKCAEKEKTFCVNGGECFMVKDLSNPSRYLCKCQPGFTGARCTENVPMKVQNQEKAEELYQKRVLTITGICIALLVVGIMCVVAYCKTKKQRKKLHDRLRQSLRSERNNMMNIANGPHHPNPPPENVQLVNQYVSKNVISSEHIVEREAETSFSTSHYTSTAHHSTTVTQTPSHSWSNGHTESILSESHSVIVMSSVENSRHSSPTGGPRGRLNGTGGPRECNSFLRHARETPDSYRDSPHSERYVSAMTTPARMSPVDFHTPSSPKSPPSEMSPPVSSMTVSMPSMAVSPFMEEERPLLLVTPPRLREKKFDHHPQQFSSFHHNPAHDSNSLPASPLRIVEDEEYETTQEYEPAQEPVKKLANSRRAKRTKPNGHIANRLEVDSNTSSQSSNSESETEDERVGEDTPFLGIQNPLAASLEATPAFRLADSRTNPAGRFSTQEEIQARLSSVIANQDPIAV
In test [7] the test system is Neuregulin-1 EGF-like domain. As to the kind of experiment: small molecules binding NRG1 EGF domain – biochemical, small-molecule microarray, 635 nm fluorescence, primary screen (AID 1081).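 Further: binding of the protein to compounds printed on small-molecule microarray slides.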 Particulars: higher = more signal.
Test [8] can be described thus: FRG1 expression reporter modulators in myotubes – cell-based, C2C12 myotubes, firefly/Renilla luciferase, luminescence, FRG1 inhibition for FSHD, primary screen (AID 1084). Particulars: FRG1 promoter luciferase, higher = more signal, called active from +8 up or from −8 down.
A short description of test [9]: small molecules captured by biotinylated probe aFST – biochemical, small-molecule microarray, fluorescence 635/667, stem cell growth factor project, primary screen (AID 1086).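 Further: score merges 667 nm fluorescence with signal-to-noise of each printed compound spot.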 Particulars: higher = more signal.
A short description of test [10]: binders of probe aHhip on microarray, primary screen, stem cell growth factor project, biochemical, small-molecule microarray, fluorescence 635/667 (AID 1087).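 Further: score merges spot fluorescence at 667nm with spot signal to noise ratio.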 Particulars: higher = more signal.
Test [11] relates to PRMT1 (protein arginine N-methyltransferase 1). Kind of test: small molecules binding arginine methyltransferase PRMT1 – biochemical, small-molecule microarray, 635 nm fluorescence, primary screen (AID 1088).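 Further: binding of Prmt1 protein to compounds spotted on small-molecule microarray slides.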 Conditions: higher = more signal.
Test [12] can be described thus: growth effects on S. cerevisiae YJM789 – YJM789 clinical isolate, OD600, 24 h, basal, primary screen (AID 1089).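 Further: growth of clinical yeast isolate S. cerevisiae YJM 789 seeded 1000 cells per well; test concentration not given here.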 Conditions: higher = more signal, called active from +8 up or from −8 down.
Test [13] can be described thus: S. pombe growth modifiers, basal conditions – strain 972, OD600, 24 h, no modulator, primary screen (AID 1090).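 Further: basal condition with compound alone and no growth modifier present; test concentration not given here.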 Conditions: S. pombe 972 growth, higher = more signal, called active from +8 up or from −8 down.
The nature of test [14]: budding yeast growth modifiers under rapamycin – strain BY4716, OD600, 96 h, primary screen (AID 1091). Further: test concentration not given here. Particulars: S. cerevisiae BY4716 + rapamycin, higher = more signal, called active from +8 up or from −8 down.
For test [15], the target named is Torsin-1A-interacting protein 2 (Homo sapiens) (UniProt Q8NFQ8). As to the kind of experiment: small molecules binding lysate-expressed LULL1 – cell lysate, human LULL1 lysate, 635/667 nm fluorescence, primary screen (AID 1092).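 Further: probe is lysate of COS7 cells overexpressing human LULL1; score merges per-feature 667 nm fluorescence with signal-to-noise.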 Conditions: small-molecule microarray, hLULL1 lysate binding, 635 nm fluorescence; higher = more signal.
Torsin-1A-interacting protein 2 (Homo sapiens), sequence (Q8NFQ8 whole entry, looked up): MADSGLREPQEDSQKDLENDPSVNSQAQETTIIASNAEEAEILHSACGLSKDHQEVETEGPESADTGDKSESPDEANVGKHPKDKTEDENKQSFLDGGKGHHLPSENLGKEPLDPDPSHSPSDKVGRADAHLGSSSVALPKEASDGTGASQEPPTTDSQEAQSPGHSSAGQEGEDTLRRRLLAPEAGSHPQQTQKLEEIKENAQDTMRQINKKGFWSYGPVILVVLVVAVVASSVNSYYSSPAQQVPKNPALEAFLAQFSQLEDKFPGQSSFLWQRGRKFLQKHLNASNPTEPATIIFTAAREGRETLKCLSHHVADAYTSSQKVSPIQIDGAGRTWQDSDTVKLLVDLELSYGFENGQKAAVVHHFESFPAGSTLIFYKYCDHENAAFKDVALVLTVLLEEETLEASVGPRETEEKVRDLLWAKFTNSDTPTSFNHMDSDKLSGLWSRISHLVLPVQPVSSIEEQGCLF
A short description of test [16]: optical density change of DRC41 E. coli – strain DRC41, OD650, 24 h, E. coli filamentation project, primary screen (AID 1093).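 Further: MC1000 strain lacking acrAB efflux and sulA so SOS filamentation is blocked; test concentration not given here.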 Conditions: E. coli DRC41 growth, higher = more signal, called active from +8 up or from −8 down.
The nature of test [17]: probe aLefty2 binding to arrayed compounds – biochemical, biotinylated probe, 635/667 nm fluorescence, primary screen (AID 1094).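 Further: score merges spot fluorescence near 667 nm with spot signal-to-noise ratio.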 Particulars: small-molecule microarray, higher = more signal.
The test system of test [18] is Noggin (protein binding on small-molecule microarray). Kind of test: small molecules binding Noggin protein – biochemical, 635/667 nm fluorescence, primary screen (AID 1095).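 Further: score merges 667 nm feature fluorescence with signal to noise over triplicate slides.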 Conditions: 635 nm fluorescence, higher = more signal.
Test [19] addresses Neurogenic locus notch homolog protein 3 (Homo sapiens) (UniProt Q9UM47). As to the kind of experiment: small molecules binding NOTCH3 protein – biochemical, 635/667 nm fluorescence, primary screen (AID 1096). Particulars: small-molecule microarray, 635 nm fluorescence, higher = more signal.
Test [20] is described as follows: probe aEGFR binding to arrayed compounds – biochemical, biotinylated probe, 635/667 nm fluorescence, primary screen (AID 1097).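 Further: probe is a biotinylated anti-EGFR antibody binding compounds printed on slides; score combines fluorescence near 667 nm and signal to noise of each spot.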 Conditions: small-molecule microarray, higher = more signal.

The source made the active and inactive calls.

Neurogenic locus notch homolog protein 3 (Homo sapiens), sequence (Q9UM47 whole entry, looked up): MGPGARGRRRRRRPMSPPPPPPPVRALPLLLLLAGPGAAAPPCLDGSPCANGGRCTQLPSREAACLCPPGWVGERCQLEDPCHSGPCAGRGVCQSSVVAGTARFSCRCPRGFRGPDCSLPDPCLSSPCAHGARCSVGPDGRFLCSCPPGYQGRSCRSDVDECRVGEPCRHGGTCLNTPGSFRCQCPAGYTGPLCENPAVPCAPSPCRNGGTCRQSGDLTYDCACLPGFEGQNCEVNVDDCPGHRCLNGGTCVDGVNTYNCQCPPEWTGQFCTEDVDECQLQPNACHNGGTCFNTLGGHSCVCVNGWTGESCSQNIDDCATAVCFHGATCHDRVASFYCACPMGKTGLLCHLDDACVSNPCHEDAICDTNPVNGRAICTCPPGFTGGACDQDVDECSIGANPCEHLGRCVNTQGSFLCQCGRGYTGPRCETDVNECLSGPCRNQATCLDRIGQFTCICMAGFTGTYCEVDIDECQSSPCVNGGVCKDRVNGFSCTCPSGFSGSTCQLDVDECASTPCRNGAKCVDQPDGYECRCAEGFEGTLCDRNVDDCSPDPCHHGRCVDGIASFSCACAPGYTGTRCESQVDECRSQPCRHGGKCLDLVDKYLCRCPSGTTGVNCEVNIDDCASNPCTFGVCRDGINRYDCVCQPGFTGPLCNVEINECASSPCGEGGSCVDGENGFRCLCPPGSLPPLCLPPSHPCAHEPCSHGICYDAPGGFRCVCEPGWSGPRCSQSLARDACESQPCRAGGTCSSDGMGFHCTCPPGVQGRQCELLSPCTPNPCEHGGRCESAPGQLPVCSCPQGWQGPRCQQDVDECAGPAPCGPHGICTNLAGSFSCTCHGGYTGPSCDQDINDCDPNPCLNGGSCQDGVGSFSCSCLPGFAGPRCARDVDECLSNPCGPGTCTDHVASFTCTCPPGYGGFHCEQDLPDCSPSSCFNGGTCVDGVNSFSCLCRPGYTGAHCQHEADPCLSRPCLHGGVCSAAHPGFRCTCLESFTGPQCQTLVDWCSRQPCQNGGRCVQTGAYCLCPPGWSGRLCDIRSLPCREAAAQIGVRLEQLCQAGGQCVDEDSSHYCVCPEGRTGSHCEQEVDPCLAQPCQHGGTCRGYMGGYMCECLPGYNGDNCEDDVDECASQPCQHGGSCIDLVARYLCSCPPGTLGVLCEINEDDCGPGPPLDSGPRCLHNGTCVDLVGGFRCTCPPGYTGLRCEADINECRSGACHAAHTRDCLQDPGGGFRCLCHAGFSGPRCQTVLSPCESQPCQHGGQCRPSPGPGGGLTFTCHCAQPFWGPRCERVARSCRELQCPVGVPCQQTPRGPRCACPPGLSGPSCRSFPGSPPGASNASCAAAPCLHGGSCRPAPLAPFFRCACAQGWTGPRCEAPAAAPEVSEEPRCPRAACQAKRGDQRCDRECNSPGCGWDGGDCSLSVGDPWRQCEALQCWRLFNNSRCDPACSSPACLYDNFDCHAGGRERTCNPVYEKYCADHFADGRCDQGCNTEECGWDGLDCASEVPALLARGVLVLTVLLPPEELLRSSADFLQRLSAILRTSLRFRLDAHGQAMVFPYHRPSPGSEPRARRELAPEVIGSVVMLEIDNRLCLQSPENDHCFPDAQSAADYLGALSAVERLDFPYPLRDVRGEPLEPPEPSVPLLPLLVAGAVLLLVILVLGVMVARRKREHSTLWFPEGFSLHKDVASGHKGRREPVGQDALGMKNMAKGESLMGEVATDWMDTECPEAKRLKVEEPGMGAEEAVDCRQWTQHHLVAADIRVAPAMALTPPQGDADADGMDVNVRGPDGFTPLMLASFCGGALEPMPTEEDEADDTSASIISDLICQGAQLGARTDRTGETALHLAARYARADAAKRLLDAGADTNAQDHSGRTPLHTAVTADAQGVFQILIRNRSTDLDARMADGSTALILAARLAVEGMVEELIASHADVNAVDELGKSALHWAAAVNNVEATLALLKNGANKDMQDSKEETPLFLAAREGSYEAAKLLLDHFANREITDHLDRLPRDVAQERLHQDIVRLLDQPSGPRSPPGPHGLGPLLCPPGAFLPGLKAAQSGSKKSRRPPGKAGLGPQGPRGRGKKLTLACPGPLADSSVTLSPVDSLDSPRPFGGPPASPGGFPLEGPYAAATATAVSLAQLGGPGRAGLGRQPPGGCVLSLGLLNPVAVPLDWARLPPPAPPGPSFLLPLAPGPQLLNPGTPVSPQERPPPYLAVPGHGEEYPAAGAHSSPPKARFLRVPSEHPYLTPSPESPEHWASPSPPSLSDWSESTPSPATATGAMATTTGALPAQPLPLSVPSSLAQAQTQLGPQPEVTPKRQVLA

On to `C=C(/C(=C/C[C@H](OC(=O)c1ccncc1)c1ccc(CO)o1)c1cc(C(=O)OC)ccc1OC)C(C)C`, for which the composite z-score in test [1] is -0.259; in [2] it was 0.816; in test [3], -0.0097; in [4] it was 1.08; in test [5], 0.238; in test [6] it was 0.928. Also, the composite z-score is 1.23 in test [7]; 0.201 in [9]; 0.113 in test [10]; 1.44 in test [11]; 1.6 in [15]; -0.116 in test [17]. Also, the values for the composite z-score in [18], in [19] and in test [20] were 0.424, 1.02 and -0.0902, respectively. Also, the z-score was -0.918 (inactive) in test [8]; -0.0096 (inactive) in test [12]; -0.515 (inactive) in [13]; -0.38 (inactive) in test [14]; 0.425 (inactive) in test [16].

On to `CN(C)C(=O)[C@]1(CCS(=O)(=O)c2ccccc2)N=C(c2ccc(OCCCO)cc2)O[C@@H]1c1ccccc1N=[N+]=[N-]`, for which the composite z-score in test [1] came to 0.169; in [2], 1.13; in test [3], 0.15; in test [4], 1.16; in test [5] it was 1.59; in [6], 1.27. Further, the composite z-score in test [7] came to 1.4; in test [9], 1.84; in test [10] it was 0.155; in [11] it was 1.53; in test [15], 3.78; in test [17], 0.429. Further, the composite z-score is 1.42 in test [18], 1.05 in test [19] and 0.204 in test [20]. In addition, the z-score was 2.79 (inactive) in test [8]; 0.154 (inactive) in [12]; -0.327 (inactive) in test [13]; 1.69 (inactive) in [14]; 0.0837 (inactive) in test [16].

On to `CO[C@H]1O[C@H](CO)[C@@H](OC(=O)Nc2ccc3c(c2)OCO3)[C@H](OC(=O)c2cc3ccccc3[nH]2)[C@H]1OC(=O)c1cc2ccccc2[nH]1`, for which the composite z-score is -0.0446 in test [1]; -0.152 in [2]; -0.0047 in test [3]; 0.236 in test [4]; -0.904 in [5]; 0.386 in [6]. For the same compound, the composite z-score in [7] was 0.514; in test [9], -0.598; in [10] it was 0.0623; in [11], 0.391; in test [15] it was -0.33; in [17], 0.0204. The composite z-score in test [18] was 0.111; in [19], 0.123; in [20], -0.0828. Further, the z-score in [8] was 1.13 (inactive); in [12], -2.1 (inactive); in test [13], -0.908 (inactive); in [14], 0.489 (inactive); in [16], 0.382 (inactive).

On to `COC(=O)C(CC#Cc1ccc2c(c1)[C@]1(C(=O)N2)[C@H](C(=O)N2CCN(c3ncccn3)CC2)[C@H]2C(=O)O[C@H](c3ccccc3)[C@H](c3ccccc3)N2[C@@H]1c1ccc(OCCO)cc1)C(=O)OC`, for which the composite z-score was -0.448 in [1]; 1.21 in [2]; -0.0768 in test [3]; 0.554 in test [4]; 1.16 in test [5]; 1.67 in test [6]. The composite z-score is 1.26 in test [7]; 0.38 in [9]; -0.0296 in [10]; 1.53 in test [11]; 2.76 in test [15]; 0.0008 in test [17]. Besides, the results for the composite z-score in [18], in test [19] and in test [20] were 1.3, 1.02 and -0.0177, respectively. For the same compound, the z-score is 1.97 (inactive) in test [8]; 3.19 (inactive) in test [12]; 2.13 (inactive) in test [13]; 5.67 (inactive) in [14]; 0.54 (inactive) in test [16].

As for `O=C1OCC=C[C@H]2OC34C=CCN(Cc5ccccc5)C(=O)[C@H]3N(CCCCCCO)C(=O)[C@@H]4[C@@H]12` (stereo not given in full), the composite z-score is 0.329 in test [1]; -0.443 in test [2]; -0.191 in test [3]; -0.0166 in test [4]; -0.812 in [5]; 0.273 in test [6]. Also, the composite z-score in test [7] was 1.12; in test [9] it was -0.474; in test [10], -0.249; in [11], -0.325; in test [15], 1.76; in [17], 0.0124. In addition, the composite z-score is -0.742 in test [18], -0.153 in [19] and -0.159 in [20]. In addition, the z-score in [8] was -0.843 (inactive); in test [12], -0.997 (inactive); in [13], 0.0262 (inactive); in test [14], -1.53 (inactive); in test [16] it was 2.11 (inactive).

The record behind these values is PubChem BioAssay.
